# SSB-PriA inh: blocks PriA binding to SSB C-terminal tail | AlphaScreen SSBct-PriA binding, biotinylated peptide | inhibition, % at 33 µM | hit rate 0.6% among 430,000 | AID 1272365; in the data active = inhibition mostly above about 37%, no sharp cut-off; inactive = mostly below about 20%;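 note: plate controls were negative control peptide for no effect and reference peptide for full effect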
# Mtb UGM inh: blocks M. tuberculosis UGM enzyme; inhibition, % at 10 µM; purified UGM, fluorescence polarization probe displacement; P9WIQ1; hit rate 0.06% among 320,000; in the data active = inhibition above about 10%, passing the limit was not always enough
# Rv3671c inh: inhibits the M. tuberculosis serine protease Rv3671c; P9WHR9; inhibition, % at 5.96 µM; hit rate 0.048% among 320,000; in the data active = inhibition above about 38%;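 note: extracellular domain of Rv3671c used as enzyme; 0% = enzyme with DMSO and 100% = no enzyme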
# Target sequence (P9WHR9 whole entry, looked up, the tested form may be a part): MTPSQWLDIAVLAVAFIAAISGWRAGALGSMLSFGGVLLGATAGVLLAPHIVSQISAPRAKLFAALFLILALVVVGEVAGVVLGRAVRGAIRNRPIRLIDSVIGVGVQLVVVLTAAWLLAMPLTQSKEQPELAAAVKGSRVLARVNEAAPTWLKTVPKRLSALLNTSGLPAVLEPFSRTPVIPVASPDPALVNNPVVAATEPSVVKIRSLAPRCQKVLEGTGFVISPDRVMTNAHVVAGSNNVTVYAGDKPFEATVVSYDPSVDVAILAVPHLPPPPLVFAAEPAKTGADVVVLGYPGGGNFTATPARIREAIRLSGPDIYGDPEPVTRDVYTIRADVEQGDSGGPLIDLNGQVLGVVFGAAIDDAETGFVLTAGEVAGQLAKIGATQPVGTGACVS
# Mtb betalactam: beta-lactam sensitization of Mtb H37Rv | M. tuberculosis H37Rv growth with meropenem, percent inhibition | inhibition, % at 25 µM | hit rate 0.27% among 330,000; call rule not given here;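 note: growth measured after seven days incubation then overnight dye step; 0% = bacteria only wells and 100% = bacteria with antibiotic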
# RecA splice inh: blocks M. tuberculosis RecA intein splicing | P9WHJ3 | cell-free RecA intein splicing, fluorescence | inhibition, % (concentration not given with the values) | hit rate 0.75% among 290,000 | AID 2221; in the data active = inhibition above about 30%;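 note: 0% = vehicle wells and 100% = reference inhibitor control wells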
# An asterisk follows results filed as active; . = no result shown; ! = not confirmed by another sample. Compounds with a hit are over-represented: about 1.1% of the library has one in this group of screens.
SMILES,SSB-PriA inh,Mtb UGM inh,Rv3671c inh,Mtb betalactam,RecA splice inh
Cc1noc(Cc2ccccc2NC(=O)c2cc(C)oc2C)n1,-26,.,.,.,.
CC(C)CNS(=O)(=O)c1ccc2nc(NC(=O)c3ccccn3)sc2c1,96*,.,.,.,.
NCCOc1ccc(-c2ccccn2)nn1,154*,.,.,.,.
N#CC1=C(N)Oc2cc(O)ccc2C1c1cccnc1 (stereo unspecified),0,-8,4,-3,.
CCc1cccc(C)c1NC(=S)NCc1ccc2c(c1)cc(C)n2C,53*,-3,7,-3,6
COc1ccc(-c2noc(-c3ccccc3F)n2)cc1,104*,4,2,7,3
Cn1cccc1Cc1nnc(SCC(=O)Nc2ccc3c(c2)OCCO3)n1-c1ccc(Cl)cc1,80*,.,.,.,.
Cc1ccc(S(=O)(=O)CCC(=O)Nc2nc(-c3ccccn3)cs2)cc1,-1,0,3,89,.
COc1ccc(-c2nc3cnccn3c2Nc2ccc3c(c2)OCO3)cc1,36,0,8,6,4
CSc1ccc(-c2sc(Nc3cccc4ccccc34)n[n+]2-c2ccccc2)cc1,47*,2,-27,81,25
COc1ccc(S(=O)(=O)CCC(=O)Nc2nnc(-c3ccc(Br)s3)o2)cc1,-6,.,.,.,.
CC1(OC(=O)c2ccco2)C(=O)C=C2C=C(C3CC3)OC=C2C1=O (stereo unspecified),8,0,6,13,-11
Cn1cc(C(=O)NN=CC2=C(N3CCOCC3)/C(=C\c3ccccc3)CC2)ccc1=O,4,.,.,.,.
N=C1/C(=C\c2ccc(OC(=O)c3ccc(F)cc3)cc2)C(=O)N=C2SC(N3CCOCC3)=NN12,-4,0,4,4,39*
CN(C)C=Nc1cnc(C(=O)c2ccc(Cl)cc2)n1C,-14,.,.,.,.
CCCN1CCCc2cc(CCNS(=O)(=O)CC(C)C)ccc21,74*,.,.,.,.
ClC(Cl)(Cl)c1nc2ccccc2n2nncc12,-19,0,-11,8,55*
CN1CCN(c2cc(N3CCCC3)ccc2[N+](=O)[O-])CC1,59*,.,.,.,.
CS(=O)(=O)N(CC(=O)N1CCN(Cc2ccccc2)CC1)c1ccccc1Br,-8,1,-2,5,1
Cc1[nH]n(-c2ccccc2)c(=O)c1C(=O)Nc1ccccc1,2,-1,10,-4,4
c1cc2c(cc1CNc1ccc(N3CCOCC3)cc1)OCO2,48*,6,-4,4,.
COc1cc(/C=C/c2cc[n+](C)cc2)ccc1OCC(=O)Nc1ccc(Cl)c(Cl)c1,6,2,-7,97,40*
O=C(Nc1cccc(-c2csc(NC(=O)C3=COCCO3)n2)c1)C1=COCCO1,13,.,.,.,.
O=C(NCc1ccccn1)C(=O)NC[C@@H](c1ccco1)N1CCN(c2ccc(F)cc2)CC1,-2,.,.,.,.
NC(=O)NN=Cc1cn(-c2ccccc2)nc1-c1cccs1,10,.,.,.,.
SMILES,SSB-PriA inh,Mtb UGM inh,Rv3671c inh,Mtb betalactam,RecA splice inh
O=c1[nH][nH]c(=O)c2ncccc12,61*,.,.,.,.
CCOc1ccc(N=c2cc(-c3ccc(OC)cc3)oc3ccccc23)cc1,39*,4,7,.,5
COc1ccc(NC(=O)Cc2ccccc2)cn1,-3,1,2,-4,1
S=C1SCN(Cc2ccccn2)CN1Cc1ccco1,48*,4,-5,85,-2
COCc1[nH]nc2c1C(c1sccc1C)C(C#N)=C(N)O2 (stereo unspecified),-16,-1,2,9,-1
CC/C(=C(\c1ccccc1)c1ccc(OCCN(C)C)cc1)c1ccccc1,31,-4,13,99,29
C=CCSc1nnc(-c2cccc3ccccc23)o1,89*,.,6,1,.
O=C(NCCn1ccnc1-c1ncccn1)Nc1c(F)cccc1F,86*,.,.,.,.
c1cnc2c(c1)c1nccnc1c1cccnc12,114*,.,.,.,.
N#C/C(=C\c1c(Cl)cccc1Cl)c1nn(-c2ccccc2)c(-n2cccc2)c1C#N,6,1,-5,-11,25
CC1(C)NC(=O)N(CC(=O)Nc2nc(-c3ccccn3)cs2)C1=O,106*,.,.,.,.
CCOC(=O)C1=C(C)NC(=O)NC1c1ccc(OC(=O)c2ccco2)c(OC)c1 (stereo unspecified),-8,1,3,-4,6
Cc1ccc(-c2csc3nc[nH]c(=O)c23)c(C)c1,0,4,-6,-2,0
CC(=NNC(=O)CSc1ncccn1)c1ccc2c(c1)OCCO2,-22,.,.,.,.
O[C@H](COc1c(F)cc(Br)cc1F)CN1CCN(Cc2ccc3c(c2)OCO3)CC1,6,.,.,.,.
COc1ccc(Nc2ccc(S(=O)(=O)N3CCCCCC3)cc2[N+](=O)[O-])cc1,46*,-2,4,9,7
Cc1ccccc1C(=O)N1CCN(CCNC(=O)C(=O)Nc2ccc(Br)cc2)CC1,39*,5,-3,10,1
COC(=O)c1ccccc1Sc1ncnc2onc(C)c12,-16,-3,-5,99,46*
Cc1cccc(CC(=O)NCCc2ccc(N3CCCC3)cc2)c1,-10,.,.,.,.
Cc1ccc(C)n1CC(=O)Nc1nc(-c2ccccn2)cs1,100*,.,.,.,.
COc1ccc(C=NNC(=O)c2nn(-c3ccc(C)c(C)c3)c(=O)c3ccccc23)cc1,-5,.,.,.,.
CC(NC(=O)/C(C#N)=C/c1ccco1)c1ccccc1 (stereo unspecified),-3,1,2,-6,2
Cc1ccc(S(=O)(=O)NCCc2ccc3c(c2)CCCN3C)cc1Cl,38*,.,.,.,.
O=[N+]([O-])c1cc(S(=O)(=O)Nc2ccccc2)ccc1N1CCN(c2ccc(O)cc2)CC1,43*,.,4,50,0
COc1ccc(C)cc1S(=O)(=O)NCCc1ccc(N2CCCC2)cc1,22,.,.,.,.
SMILES,SSB-PriA inh,Mtb UGM inh,Rv3671c inh,Mtb betalactam,RecA splice inh
COc1ccc(NC(=O)C(c2cc3c(cc2[N+](=O)[O-])OCO3)N(C)c2ccccc2)cc1 (stereo unspecified),39*,1,-12,5,2
O=[N+]([O-])c1cc(-c2nnc(Nc3ccc(O)cc3)c3ccccc23)ccc1N1CCOCC1,-7,-2,6,2,32*
COc1ncc(NS(=O)(=O)c2cccc(C(F)(F)F)c2)cn1,5,.,.,.,.
COc1ccc(Nc2cc(C)nc3c(C)ccc([N+](=O)[O-])c23)cc1,112*,.,.,.,.
COc1ccccc1CNc1ncnc2c1cnn2-c1ccccc1,46*,2,7,-1,1
Cc1ccsc1C=NNC(=O)c1ccco1,-3,.,.,.,.

# Screens from PubChem BioAssay.
